From PubChem BioAssay AID2842 (Southern Research Institute, 2010)
The whole screen tested about 24,000 compounds, of which about 1,200 (5%) were called active. About 2% were inconclusive and are not listed. No rule for the calls is given here. The list is a sample of the results.

Assay: Mycobacterium tuberculosis H37Rv growth inhibition, putative kinase inhibitor library, confirmatory dose response (AID 2842);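 as to inhibition: bacteria incubated one week before Alamar blue readout; 0% = bacteria only wells and 100% = bacteria with high antibiotic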
Details: M. tuberculosis H37Rv growth inhibition; CC50: measured here: Vero cell cytotoxicity; inhibition: stronger effect = higher value

Row | SMILES | inhibition | CC50 [µg/mL]
1 | Cc1cccc(-n2ccnc2SCC(=O)Nc2nc3ccccc3s2)c1C | 4.43% (inactive) | 
2 | CCOc1ccc(/C(O)=C2\C(=O)C(=O)N(CCCn3ccnc3)C2c2ccc(F)cc2)cc1Cl (stereo unspecified) | -17.6% (inactive) | 
3 | CSc1ccc2nc(Nc3ccc(F)cc3F)sc2c1 | 8.52% (inactive) | 
4 | C=CCOC(=O)C1=C(C)Nc2[nH]c(=O)[nH]c(=O)c2C1c1ccc(Cl)c(Cl)c1 (stereo unspecified) | -6.17% (inactive) | 
5 | Nc1nc(SCC(=O)N2CCCCCC2)[nH]c(=O)c1NC(=O)c1ccco1 | -18.5% (inactive) | 
6 | O=C(Nc1nc(-c2ccc(Cl)cc2Cl)cs1)c1ccc2c(c1)OCCO2 | 0.34% (inactive) | 
7 | CC1=C(C(=O)Nc2ccc(Cl)cc2)C(c2ccccc2Cl)C(C#N)=C(SCC(N)=O)N1 (stereo unspecified) | 71.6% (inactive) | 
8 | Cc1nc2sc(C(N)=O)c(N)c2c(-c2ccccc2)c1C(=O)Nc1ccccc1 | 1.79% (inactive) | 
9 | CCOC(=O)c1cnc2ccc(OCC)cc2c1Nc1cccc(Cl)c1C | -5.22% (inactive) | 
10 | COc1ccc(-n2c(=O)[nH]cc(C(=O)Nc3ccc4c(c3)OCO4)c2=O)cc1OC | 1.59% (inactive) | 
11 | Cc1ccccc1NC(=O)Cc1csc(NS(=O)(=O)c2ccc(Cl)cc2)n1 | -5.2% (inactive) | 
12 | Cc1ccnc(NC(=O)NC2CC(=O)N(c3ccc(F)cc3)C2)c1 (stereo unspecified) | 11.3% (inactive) | 
13 | CCOC(=O)c1oc2ccccc2c1NC(=O)c1ccc(F)c(F)c1 | 3.18% (inactive) | 
14 | CC1CCc2c(sc(NC(=O)c3ccc4ccccc4c3)c2C#N)C1 (stereo unspecified) | 1.23% (inactive) | 
15 | CCCCCCCNC(=O)c1c(N)n(/N=C/c2ccco2)c2nc3ccccc3nc12 | -9.39% (inactive) | 
16 | O=C(O)COc1ccccc1/C=C1/SC(=S)N(NC(=O)c2ccco2)C1=O | -1.98% (inactive) | 
17 | CNC(=O)c1c(NC(=O)CC2SC(=O)NC2=O)sc2c1CCCC2 (stereo unspecified) | -3.54% (inactive) | 
18 | Cc1ccc(C(=O)Nc2cc(C)c3c(=O)oc4ccccc4c3n2)cc1[N+](=O)[O-] | -2.97% (inactive) | 
19 | O=C(CN1N=NC2C(=O)N(c3ccc(Cl)cc3)C(=O)C21)Nc1ccccc1Cl (stereo unspecified) | 0.65% (inactive) | 
20 | COc1ccc(NC(=O)C2=C(C)Nc3ncnn3C2c2ccc(C#N)cc2)cc1 (stereo unspecified) | -1.94% (inactive) | 
21 | COc1ccc(/C(O)=C2\C(=O)C(=O)N(CCCn3ccnc3)C2c2cccc(F)c2)cc1Cl (stereo unspecified) | -11.8% (inactive) | 
22 | O=C(CSc1nc2c(c(=O)n1-c1ccc(Cl)cc1)SCC2)Nc1ccc2c(c1)OCO2 | -11.7% (inactive) | 
23 | Cn1c(SCC(=O)N2CCOCC2)nnc1-c1c[nH]c2ccccc12 | -12.7% (inactive) | 
24 | O=C(Nc1nnc(-c2ccc(F)cc2)s1)c1ccccc1 | 8.84% (inactive) | 
25 | CCN1CCN(c2nc(Nc3ccc(OC)cc3)c3nccnc3n2)CC1 | -0.8% (inactive) | 
26 | CCc1ccc(NC(=O)CSc2nc(-c3cccs3)nc3c2c(=O)n(C)c(=O)n3C)cc1 | -5.83% (inactive) | 
27 | CCOc1ccc(C(=O)Nc2nnc(C34CC5CC(CC(C5)C3)C4)s2)cc1 | 9.95% (inactive) | 
28 | COc1ccc(CCNC(=O)C(=O)NCC(c2ccco2)N2CCc3ccccc32)cc1 (stereo unspecified) | -2.72% (inactive) | 

Row | SMILES | inhibition | CC50 [µg/mL]
29 | CSc1ccc2nc(Nc3cc(C)ccc3C)sc2c1 | 13.8% (inactive) | 
30 | COc1cc(CN2CCNC(=O)C2CC(=O)O)cc(OC)c1 (stereo unspecified) | -0.59% (inactive) | 
31 | COCCOC(=O)C1=C(C)NC(=O)NC1c1ccc(OC)cc1 (stereo unspecified) | -0.33% (inactive) | 
32 | COC(=O)c1ccc(CSc2nnc3[nH]c(=O)c(C)c(C)n23)o1 | -3.33% (inactive) | 
33 | CC(=O)Nc1ccc(NC(=O)CSc2ccc(-c3ccc(Cl)cc3)nn2)cc1 | 0% (inactive) | 
34 | O=C(COc1ccccc1F)NC1CC(=O)N(c2ccc(Cl)cc2)C1 (stereo unspecified) | 7.9% (inactive) | 
35 | CCOc1cccc2c1OC(c1cccnc1)N1N=C(c3cccc(O)c3)CC21 (stereo unspecified) | -10.5% (inactive) | 
36 | O=C(CC1Nc2cccc3cccc(c23)NC1=O)Nc1ccc(F)cc1 (stereo unspecified) | 27.5% (inactive) | 
37 | COc1ccc2nc(NC(=O)c3cc(-c4ccccc4)nc4ccccc34)sc2c1 | 95.1% (inactive) | > 40
38 | COc1cccc(C(=O)COC(=O)c2cc3cc(Br)cc(OC)c3oc2=O)c1 | -0.935% (inactive) | 
39 | CCOC(=O)c1nn(-c2ccc(C)cc2)c(=O)cc1NCc1ccncc1 | -9.72% (inactive) | 
40 | COc1ccc(/C=C2\SC(=S)N(CCC(=O)Nc3nccs3)C2=O)cc1OC | -4.88% (inactive) | 
41 | COc1ccccc1N1C(=O)N(c2cccc([N+](=O)[O-])c2)C2CS(=O)(=O)CC21 (stereo unspecified) | -5.59% (inactive) | 
42 | CCS(=O)(=O)c1ccccc1C(=O)Nc1sc2c(c1C(N)=O)CCC(C)C2 (stereo unspecified) | -17.6% (inactive) | 
43 | O=C(Nc1ccc(F)cc1)c1cn(Cc2ccccc2)cc2c(=O)n(-c3ccccc3)nc1-2 | -8.1% (inactive) | 
44 | O=C(CCCc1ccccc1)Nc1c(C(=O)Nc2ccc3c(c2)OCO3)oc2ccccc12 | -0.74% (inactive) | 
45 | Fc1ccc2nc(Nc3nnc(-c4cccs4)o3)sc2c1 | 36% (inactive) | 
46 | COc1cccc(-c2nc(C(N)=O)c3[nH]c(=O)n(-c4ccccc4F)c3n2)c1 | -10.4% (inactive) | 
47 | Cc1ccc(NC(=O)c2oc3ccccc3c2NC(=O)c2ccc([N+](=O)[O-])cc2)cc1 | 3.31% (inactive) | 
48 | COc1ccc2cc(CCNC(=O)c3ccccc3OC)c(=O)[nH]c2c1 | 5.57% (inactive) | 
49 | Cc1c(C(=O)O)c2cc(O)ccc2n1C | 12.9% (inactive) | 
50 | O=C(CN1C(=O)CCC1=O)Nc1nc(-c2ccc(Cl)c(Cl)c2)cs1 | 0.41% (inactive) | 
51 | COc1ccc(Cl)cc1NC(=O)CSc1nnc(CCC(=O)O)c(=O)n1N | -10.7% (inactive) | 
52 | O=C(Nc1nc2c(s1)CCCC2)c1coc2ccccc2c1=O | -2.85% (inactive) | 
53 | O=C(NCc1ccc2[nH]c3c(c2c1)CCCC3)Nc1ccccc1 | 62.6% (inactive) | 
54 | COc1ccc(Nc2ncnc(N)c2[N+](=O)[O-])c(OC)c1 | 0.53% (inactive) | 
55 | Cc1ccc(-c2csc(Nc3ccc(O)c(C(=O)O)c3)n2)cc1 | -6.04% (inactive) | 
